In PubChem BioAssay (EPA / NIEHS):
Calls of active or inactive are those of the source. The calls were made as follows: active = hit-call score of the fitted dose curve at least 0.9, where 1 is the maximum; inactive = score below 0.9.

How the values were obtained:
[1] = APR_HepG2_CellCycleArrest_24hr: Apredica 24-hour HepG2 Assay for Cell Cycle Arrest (AID 2282905); conditions: imaging, actives raise or lower the signal;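 also: cell cycle arrest scored as ratio of 2N to 4N nuclear DNA content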
Summary of the method: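 Readout: Hoechst 33342 nuclear DNA content by high-content fluorescent imaging, six images/well, 20x. Human HepG2 liver cells, 24 hr compound exposure, 0.39–200 uM, final DMSO 0.5% v/v. Gain or loss fitted relative to DMSO baseline.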

[2] = APR_HepG2_NuclearSize_24hr: Apredica 24-hour HepG2 Assay for Nuclear Size (AID 2282907); conditions: high-content imaging, actives raise or lower the signal
Summary of the method: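 Read-out: nuclear diameter from Hoechst 33342 (2 ug/mL) imaging of fixed HepG2 cells, 20x, six fields/well. Compounds ran at 0.39–200 uM for 24 hr, 0.5% DMSO final. Gain or loss was fitted bidirectionally relative to the DMSO baseline.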

[3] = APR_HepG2_CellLoss_24hr: Apredica 24-hour HepG2 Assay for Cell Loss (AID 2282908); conditions: high-content imaging;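 as to AC50: fit in both directions so a hit may be cell loss or gain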
Summary of the method: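 Read-out: Hoechst 33342-stained nuclei counted by automated fluorescence imaging after formaldehyde fixation and Triton permeabilization. Ten concentrations, 0.39 to 200 uM, duplicate wells, 0.5% DMSO final. Gain or loss of signal fitted relative to DMSO baseline.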

[4] = APR_HepG2_MicrotubuleCSK_24hr: Apredica 24-hour HepG2 Assay for Microtubule CSK Stabilty (AID 2282909); conditions: HepG2 microtubule cytoskeleton imaging, actives raise or lower the signal
Summary of the method: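 Read-out: alpha-tubulin immunofluorescence intensity by automated high-content imaging of fixed HepG2 cells after 24 h compound treatment. Ten concentrations, 0.39 to 200 uM, in duplicate; DMSO 0.5% v/v. Taxol positive control; DMSO-normalized bidirectional curve fitting.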

[5] = APR_HepG2_MitoticArrest_24hr: Apredica 24-hour HepG2 Assay for Mitotic Arrest (AID 2282910); conditions: high-content imaging, actives raise or lower the signal
Summary of the method: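 Treatment lasted 24 hr in the human HepG2 line at 0.39–200 uM, solvent held at 0.5% DMSO. Fixed cells were stained with Hoechst 33342 and anti-phospho-histone H3, imaged at 20x, and analysed by gain- or loss-of-signal fitting against DMSO.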

[6] = APR_HepG2_MitoMembPot_24hr: Apredica 24-hour HepG2 Assay for Mitochondrial Membrane Potential (AID 2282911); conditions: imaging, actives raise or lower the signal
Summary of the method: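 Human hepatoma HepG2 cultures received ten compound concentrations up to 200 uM for 24 hr. Membrane-potential dye signal, captured by automated fluorescence microscopy, was scored for gain or loss against DMSO controls.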

[7] = APR_HepG2_MitoMass_24hr: Apredica 24-hour HepG2 Assay for Mitochondrial Mass (AID 2282912); conditions: high-content imaging, actives raise or lower the signal
Summary of the method: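 HepG2, 24 hr dosing, 10 concentrations 0.39–200 uM in duplicate, DMSO 0.5% final. MitoTracker Red CMXRos 250 nM, 30 min pre-fix; 3.7% formaldehyde fix. Imaging-based fluorescence intensity; gain/loss fit vs DMSO baseline.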

[8] = APR_HepG2_p53Act_24hr: Apredica 24-hour HepG2 Assay for p53 Activation (AID 2282913); conditions: high-content imaging, actives raise or lower the signal;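 also: p53 protein immunofluorescence averaged per cell in HepG2 with Hoechst nuclei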
Summary of the method: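 Automated fluorescence imaging quantifies p53 immunostaining in HepG2 cells after a 24 hr exposure (0.39–200 uM, duplicate, 0.5% DMSO). Nuclei are located by Hoechst 33342 staining.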

[9] = APR_HepG2_CellLoss_72hr: Apredica 72-hour HepG2 Assay for Cell Loss (AID 2282915); conditions: high-content imaging
Summary of the method: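 HepG2 cells were exposed for 72 hr to compounds at 0.39–200 uM (ten concentrations, duplicate) in 0.5% v/v final DMSO. Nuclei were stained with Hoechst 33342 after 3.7% formaldehyde fixation, imaged at 20x, and counted; fits bidirectional versus DMSO.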

[10] = APR_HepG2_P-H2AX_72hr: Apredica 72-hour HepG2 Assay for H2AX Phosphorylation (AID 2282916); conditions: imaging, actives raise or lower the signal;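 also: phospho-histone H2A.x immunostain intensity per cell marking DNA damage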
Summary of the method: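 Readout: phospho-H2A.x immunofluorescence (FITC secondary) plus Hoechst nuclear stain, high-content imaging at 20x, six fields/well. HepG2, 72 hr compound exposure, 0.39–200 uM, final DMSO 0.5% v/v. Gain or loss fitted relative to DMSO baseline.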

[11] = APR_HepG2_MitoMembPot_72hr: Apredica 72-hour HepG2 Assay for Mitochondrial Membrane Potential (AID 2282917); conditions: imaging, actives raise or lower the signal
Summary of the method: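 HepG2 cells exposed 72 h to compounds at 0.39–200 uM (0.5% v/v DMSO, duplicates); MitoTracker Red CMXRos 250 nM loaded 30 min before 3.7% formaldehyde fixation, imaged by HCS fluorescence. Bidirectional fit versus DMSO.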

[12] = APR_HepG2_MitoticArrest_72hr: Apredica 72-hour HepG2 Assay for Mitotic Arrest (AID 2282918); conditions: high-content imaging, actives raise or lower the signal
Summary of the method: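 Mitotic arrest in HepG2 is scored from phospho-histone H3 staining after 72 hr dosing across 0.39–200 uM, with DMSO at 0.5% v/v. Nuclei are identified by Hoechst 33342 and fluorescence intensity is quantified per cell.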

[13] = APR_HepG2_MicrotubuleCSK_72hr: Apredica 72-hour HepG2 Assay for Microtubule CSK Stabilty (AID 2282919); conditions: HepG2 microtubule cytoskeleton, high-content imaging, actives raise or lower the signal
Summary of the method: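 Ten-point dosing (0.39–200 uM, 0.5% DMSO) of HepG2 for 72 hr, with taxol as the cytoskeletal positive control. The cells were formaldehyde-fixed and then stained with alpha-tubulin/Cy5 and Hoechst. Imaging at 20x used a −2 um Z offset for tubulin.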

[14] = APR_HepG2_P-H2AX_24hr: Apredica 24-hour HepG2 Assay for H2AX Phosphorylation (AID 2282920); conditions: high-content imaging, actives raise or lower the signal
Summary of the method: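 Signal comes from a FITC-labeled secondary detecting phospho-histone H2A.x in fixed HepG2 cells, quantified by automated imaging at 20x. Dosing ran 24 hr across 0.39–200 uM with 0.5% v/v DMSO.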

[15] = APR_HepG2_StressKinase_72hr: Apredica 72-hour HepG2 Assay for Stress Kinase (AID 2282921); conditions: HepG2 stress kinase (phospho-c-Jun) imaging, actives raise or lower the signal
Summary of the method: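 Phospho-c-Jun immunofluorescence measured by high-content imaging at 20x, six fields per well; bidirectional curve fitting against DMSO as baseline. Dosing: 0.39–200 uM, 72 h, 0.5% DMSO final.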

[16] = APR_HepG2_StressKinase_24hr: Apredica 24-hour HepG2 Assay for Stress Kinase (AID 2282922); conditions: HepG2 stress kinase (phospho-c-Jun) imaging, actives raise or lower the signal
Summary of the method: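 After 24 hr compound treatment (up to 200 uM, final DMSO 0.5% v/v), HepG2 cells are fixed and multiplex-labeled; phospho-c-Jun intensity is captured by high-content fluorescence imaging and analyzed relative to DMSO.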

[17] = APR_HepG2_p53Act_72hr: Apredica 72-hour HepG2 Assay for p53 Activation (AID 2282923); conditions: high-content imaging, actives raise or lower the signal;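 also: average cellular p53 protein immunofluorescence intensity in HepG2 cells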
Summary of the method: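 Readout: p53 immunofluorescence quantified by automated high-content imaging at 20x, six fields per well, nuclei located via Hoechst. Dosing ran 72 hr over ten concentrations from 0.39 to 200 uM; bidirectional curve fitting against DMSO baseline.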

[18] = APR_HepG2_MitoMass_72hr: Apredica 72-hour HepG2 Assay for Mitochondrial Mass (AID 2282924); conditions: high-content imaging, actives raise or lower the signal;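 also: MitoTracker Red CMXRos stain intensity per cell imaged as mitochondrial mass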
Summary of the method: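 Steps: treat HepG2 72 hr (0.39–200 uM, duplicate wells); load MitoTracker Red CMXRos, 250 nM, 30 min; fix with 3.7% formaldehyde, permeabilise with 0.5% Triton X-100; capture images, nuclei via Hoechst 33342; fit bidirectionally against DMSO.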

[19] = APR_HepG2_NuclearSize_72hr: Apredica 72-hour HepG2 Assay for Nuclear Size (AID 2282925); conditions: high-content imaging, actives raise or lower the signal
Summary of the method: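 Compounds (0.39–200 uM, final DMSO 0.5%) were applied to HepG2 for 72 hr. Cells were then formaldehyde-fixed, permeabilized and labelled with Hoechst 33342. Nuclear diameter was quantified from six images per well.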

[20] = APR_HepG2_CellCycleArrest_72hr: Apredica 72-hour HepG2 Assay for Cell Cycle Arrest (AID 2282914); conditions: high-content imaging, actives raise or lower the signal
Summary of the method: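 Cell cycle arrest in HepG2 was scored from nuclear DNA content after 72 hr compound treatment (0.39–200 uM). Activity, either gain or loss, was fitted against the DMSO baseline.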

Measured: AC50

Cc1ccc([N+](=O)[O-])cc1
not listed: [20]
inactive: all other assays above

Nc1cc(Cl)cc(C(=O)O)c1Cl
inactive: all assays above

CCOC(=O)[C@]1(c2ccccc2)Oc2ccccc2[C@@H]1N
active: [3] 86.7 µM | [4] 112 µM | [5] 111 µM | [7] 107 µM | [9] 116 µM | [10] 112 µM | [12] 90.8 µM | [14] 120 µM | [15] 109 µM
not listed: [8] | [17]
inactive: all other assays above

COC(=O)c1ccccc1N
not listed: [1]
inactive: all other assays above

c1ccc(N=Nc2ccccc2)cc1
not listed: [1]
inactive: all other assays above

CCN(CC)CCO
not listed: [20]
inactive: all other assays above

Cc1cccc(N)c1N
active: [6] 99.9 µM | [20] 7.98 µM | [9] 14.1 µM | [10] 56.3 µM | [12] 19.8 µM | [14] 44.5 µM
not listed: [1]
inactive: all other assays above

Clc1ccc(C(c2ccc(Cl)cc2)C(Cl)(Cl)Cl)cc1
inactive: [1] | [4] | [13] | [15] | [17] | [18] | [19]
active: [2] 56.5 µM | [3] 57.9 µM | [5] 50.1 µM | [6] 30.3 µM | [7] 44.4 µM | [8] 54.7 µM | [9] 50.5 µM | [10] 50.2 µM | [11] 30.4 µM | [12] 42.6 µM | [14] 50.5 µM | [16] 51.9 µM

N#CC(Br)Br
active: [3] 115 µM | [4] 169 µM | [5] 45.4 µM | [7] 86.6 µM | [9] 96.9 µM | [10] 96.9 µM | [12] 73.6 µM | [14] 88.8 µM
not listed: [8] | [17] | [20]
inactive: all other assays above

O=[N+]([O-])c1ccc(Oc2ccc(Cl)cc2Cl)cc1
active: [3] 80.8 µM | [9] 89.7 µM | [12] 71 µM
not listed: [1]
inactive: all other assays above

OCCOCCO
not listed: [8] | [17]
inactive: all other assays above

CCNS(=O)(=O)C(F)(F)C(F)(F)C(F)(F)C(F)(F)C(F)(F)C(F)(F)C(F)(F)C(F)(F)F
active: [1] 25.2 µM | [3] 38.9 µM | [4] 56 µM | [5] 46.3 µM | [6] 103 µM | [9] 81.5 µM | [10] 100 µM | [11] 91.2 µM | [12] 72.5 µM | [13] 77.6 µM | [14] 68.5 µM | [15] 112 µM | [19] 105 µM
inactive: [2] | [7] | [16] | [18]

ClCCOCCCl
not listed: [20]
inactive: all other assays above
